# According to the supplement of paper PMC8728848:
# The sample as a whole holds a higher share of the strongest signals than the screen did.
# B1: AFCNVH (Aspergillus fumigatus) (protein)
# chain: MSLRGFHTTCDTIVLKDKHILSSRCKRPDGTYSFSEIDLNDCLGNNNGKFVWGGESFVDSASQVNLALEGGEGRPMLHAQLNDWHGSVQSASVNLGECIQNEAGGLEYMHC
# Key:
# Assay in all cases: glycan array binding signal (z-score within array); higher = stronger binding
# Details in all cases: glycan notation: IUPAC condensed, linker removed
# [1] = molecular target: GlcNAc(b1-2)[GlcNAc(b1-6)]Man(a1-6)[GlcNAc(b1-2)Man(a1-3)]Man(b1-4)GlcNAc(b1-4)GlcNAc
# Summary of the method: (§1)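 From the Consortium for Functional Glycomics database, 3228 arrays were curated, keeping only those whose protein sequence was available. Binding is given as a within-array Z-score averaged across arrays sharing a protein sequence and across linkers. Negative Z-scores can be read as non-binding.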
# GlcNAc(b1-3)Gal(b1-4)Glc = molecular target: GlcNAc(b1-3)Gal(b1-4)Glc
# Summary of the method: as §1
# [2] = molecular target: GlcNAc(b1-3)Gal(b1-4)GlcNAc(b1-3)Gal(b1-4)GlcNAc(b1-2)[GlcNAc(b1-3)Gal(b1-4)GlcNAc(b1-3)Gal(b1-4)GlcNAc(b1-6)]Man(a1-6)[GlcNAc(b1-3)Gal(b1-4)GlcNAc(b1-3)Gal(b1-4)GlcNAc(b1-2)Man(a1-3)]Man(b1-4)GlcNAc(b1-4)[Fuc(a1-6)]GlcNAc
# Summary of the method: as §1
# [3] = molecular target: GlcNAc(b1-3)Gal(b1-4)GlcNAc(b1-3)Gal(b1-4)GlcNAc(b1-3)Gal(b1-4)GlcNAc(b1-2)Man(a1-3)[GlcNAc(b1-3)Gal(b1-4)GlcNAc(b1-3)Gal(b1-4)GlcNAc(b1-3)Gal(b1-4)GlcNAc(b1-2)Man(a1-6)]Man(b1-4)GlcNAc(b1-4)GlcNAc
# Summary of the method: as §1
# [4] = molecular target: GlcNAc(b1-3)Gal(b1-4)GlcNAc(b1-3)Gal(b1-4)GlcNAc(b1-3)Gal(b1-4)GlcNAc(b1-2)[GlcNAc(b1-3)Gal(b1-4)GlcNAc(b1-3)Gal(b1-4)GlcNAc(b1-3)Gal(b1-4)GlcNAc(b1-6)]Man(a1-6)[GlcNAc(b1-3)Gal(b1-4)GlcNAc(b1-3)Gal(b1-4)GlcNAc(b1-3)Gal(b1-4)GlcNAc(b1-2)Man(a1-3)]Man(b1-4)GlcNAc(b1-4)[Fuc(a1-6)]GlcNAc
# Summary of the method: as §1
# [5] = molecular target: GlcNAc(b1-3)Gal(b1-4)GlcNAc(b1-3)Gal(b1-4)GlcNAc(b1-3)Gal(b1-4)GlcNAc(b1-3)Gal(b1-4)GlcNAc(b1-2)Man(a1-3)[GlcNAc(b1-3)Gal(b1-4)GlcNAc(b1-3)Gal(b1-4)GlcNAc(b1-3)Gal(b1-4)GlcNAc(b1-3)Gal(b1-4)GlcNAc(b1-2)Man(a1-6)]Man(b1-4)GlcNAc(b1-4)[Fuc(a1-6)]GlcNAc
# Summary of the method: as §1
# [6] = molecular target: GlcNAc(b1-3)Gal(b1-4)GlcNAc(b1-3)Gal(b1-4)GlcNAc(b1-3)Gal(b1-4)GlcNAc(b1-3)Gal(b1-4)GlcNAc(b1-2)[GlcNAc(b1-3)Gal(b1-4)GlcNAc(b1-3)Gal(b1-4)GlcNAc(b1-3)Gal(b1-4)GlcNAc(b1-3)Gal(b1-4)GlcNAc(b1-6)]Man(a1-6)[GlcNAc(b1-3)Gal(b1-4)GlcNAc(b1-3)Gal(b1-4)GlcNAc(b1-3)Gal(b1-4)GlcNAc(b1-3)Gal(b1-4)GlcNAc(b1-2)Man(a1-3)]Man(b1-4)GlcNAc(b1-4)[Fuc(a1-6)]GlcNAc
# Summary of the method: as §1
# [7] = molecular target: GlcNAc(b1-3)[GlcNAc(b1-4)][GlcNAc(b1-6)]GlcNAc
# Summary of the method: as §1
# [8] = molecular target: GlcNAc(b1-4)GlcNAc(b1-4)GlcNAc(b1-4)GlcNAc(b1-4)GlcNAc
# Summary of the method: as §1
# GlcNAc(b1-6)GalNAc = molecular target: GlcNAc(b1-6)GalNAc
# Summary of the method: as §1
# [9] = molecular target: Kdn(a2-3)Gal(b1-4)[Fuc(a1-3)]GlcNAc
# Summary of the method: as §1
# [10] = molecular target: Man(a1-2)Man(a1-3)[Man(a1-2)Man(a1-6)]Man(a1-6)[Man(a1-2)Man(a1-2)Man(a1-3)]Man(b1-4)GlcNAc(b1-4)GlcNAc
# Summary of the method: as §1
# Man(b1-4)GlcNAc = molecular target: Man(b1-4)GlcNAc
# Summary of the method: as §1
# [11] = molecular target: Neu5Ac(a2-3)Gal(b1-3)GlcNAc(b1-2)[Neu5Ac(a2-3)Gal(b1-3)GlcNAc(b1-4)]Man(a1-6)[Neu5Ac(a2-3)Gal(b1-3)GlcNAc(b1-2)Man(a1-3)]Man(b1-4)GlcNAc(b1-4)GlcNAc
# Summary of the method: as §1
# [12] = molecular target: Neu5Ac(a2-3)Gal(b1-3)GlcNAc(b1-3)GalNAc
# Summary of the method: as §1
# [13] = molecular target: Neu5Ac(a2-3)Gal(b1-3)GlcNAc6S
# Summary of the method: as §1
# [14] = molecular target: Neu5Ac(a2-3)Gal(b1-3)[Fuc(a1-4)]GlcNAc(b1-3)Gal(b1-4)[Fuc(a1-3)]GlcNAc
# Summary of the method: as §1
# [15] = molecular target: Neu5Ac(a2-3)Gal(b1-3)[Neu5Ac(a2-6)]GlcNAc(b1-3)[Fuc(a1-3)[Gal(b1-4)]GlcNAc(b1-6)]Gal(b1-4)Glc
# Summary of the method: as §1
# [16] = molecular target: Neu5Ac(a2-3)Gal(b1-3)]Neu5Ac(a2-3)Gal(b1-4)]GlcNAc
# Summary of the method: as §1
# [17] = molecular target: Neu5Ac(a2-3)Gal(b1-4)GlcNAc(b1-2)[Neu5Ac(a2-3)Gal(b1-4)GlcNAc(b1-4)]Man(a1-3)[GlcNAc(b1-4)][Neu5Ac(a2-3)Gal(b1-4)GlcNAc(b1-2)[Neu5Ac(a2-3)Gal(b1-4)GlcNAc(b1-6)]Man(a1-6)]Man(b1-4)GlcNAc(b1-4)GlcNAc
# Summary of the method: as §1
# [18] = molecular target: Neu5Ac(a2-3)Gal(b1-4)GlcNAc(b1-3)Gal(b1-4)[Fuc(a1-3)]GlcNAc
# Summary of the method: as §1
# [19] = molecular target: Neu5Ac(a2-3)Gal(b1-4)GlcNAc(b1-3)GalNAc
# Summary of the method: as §1
# [20] = molecular target: Neu5Ac(a2-3)GalNAc(b1-4)GlcNAc
# Summary of the method: as §1
# [21] = molecular target: Neu5Ac(a2-8)Neu5Ac(a2-3)Gal(b1-3)GalNAc(b1-4)[Neu5Ac(a2-3)]Gal(b1-4)Glc
# Summary of the method: as §1
# [22] = molecular target: Neu5Ac(a2-8)Neu5Gc(a2-3)Gal(b1-4)GlcNAc
# Summary of the method: as §1
# Neu5Gc(a2-3)Gal(b1-4)Glc = molecular target: Neu5Gc(a2-3)Gal(b1-4)Glc
# Summary of the method: as §1
binder,measurement,setting,value
B1,glycan array binding signal (z-score),[1],-0.203
same,glycan array binding signal (z-score),GlcNAc(b1-3)Gal(b1-4)Glc,-0.196
same,glycan array binding signal (z-score),[2],3.73
same,glycan array binding signal (z-score),[3],4.24
same,glycan array binding signal (z-score),[4],3.78
same,glycan array binding signal (z-score),[5],1.62
same,glycan array binding signal (z-score),[6],4.73
same,glycan array binding signal (z-score),[7],-0.338
same,glycan array binding signal (z-score),[8],3.83
same,glycan array binding signal (z-score),GlcNAc(b1-6)GalNAc,1.1
same,glycan array binding signal (z-score),[9],-0.455
same,glycan array binding signal (z-score),[10],-0.336
same,glycan array binding signal (z-score),Man(b1-4)GlcNAc,-0.3
same,glycan array binding signal (z-score),[11],-0.439
same,glycan array binding signal (z-score),[12],-0.385
same,glycan array binding signal (z-score),[13],-0.204
same,glycan array binding signal (z-score),[14],-0.305
same,glycan array binding signal (z-score),[15],-0.416
same,glycan array binding signal (z-score),[16],-0.242
same,glycan array binding signal (z-score),[17],-0.351
same,glycan array binding signal (z-score),[18],-0.398
same,glycan array binding signal (z-score),[19],-0.339
same,glycan array binding signal (z-score),[20],-0.24
same,glycan array binding signal (z-score),[21],-0.287
same,glycan array binding signal (z-score),[22],-0.48
same,glycan array binding signal (z-score),Neu5Gc(a2-3)Gal(b1-4)Glc,-0.447
